According to PubChem BioAssay:
The source made the active and inactive calls.

Assays:
[1] = compound effects on differentiated 3T3-L1 adipocyte viability – cell-based, 3T3-L1 adipocytes, calcein-AM fluorescence, 48 h, basal, profiling panel (AID 1163); details: 3T3-L1 adipocytes viability, higher = more signal
[2] = compound effects on hepatocellular carcinoma cell viability – HepG2, calcein-AM fluorescence, 48 h, basal, profiling panel (AID 1164); details: higher = more signal
[3] = compound effects on multiple myeloma cell viability – MM1S, calcein-AM fluorescence, 48 h, basal, profiling panel (AID 1165); details: higher = more signal;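 also: viability of MM1S multiple myeloma cells under basal unstimulated conditions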
[4] = calcein-AM signal in unstimulated myeloma cells – cell-based, calcein-AM fluorescence, 48 h, PK04 Diversity Set, profiling panel (AID 1166); details: RPMI8226 myeloma viability, higher = more signal;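 also: cells grown under basal conditions without added stimulus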
[5] = JC-1 mitochondrial signal, unstimulated HepG2 cells – cell-based, JC-1 fluorescence, 24 h, 100 nL compound, profiling panel (AID 1167); details: HepG2 mitochondrial potential, higher = more signal
[6] = JC-1 mitochondrial signal, unstimulated adipocytes – cell-based, JC-1 fluorescence, 3T3-L1 adipocytes, 24 h, 100 nL compound, profiling panel (AID 1168); details: JC-1 mitochondrial fluorescence, higher = more signal, called active from +8 up or from −8 down
[7] = JC-1 mitochondrial signal, unstimulated myeloma cells – cell-based, JC-1 fluorescence, RPMI8226, 24 h, 100 nL compound, profiling panel (AID 1169); details: JC-1 mitochondrial potential fluorescence, higher = more signal
[8] = JC-1 mitochondrial signal, unstimulated MM1S myeloma – cell-based, JC-1 fluorescence, 24 h, 100 nL compound, profiling panel (AID 1170); details: MM1S mitochondrial potential, higher = more signal
[9] = resazurin metabolic signal in A549 cells – cell-based, resazurin fluorescence, 24 h, PK04 Diversity Set, profiling panel (AID 1171); details: A549 viability, higher = more signal, called active from +8 up or from −8 down
[10] = resazurin metabolic signal in HepG2 cells – cell-based, resazurin fluorescence, 24 h, PK04 Diversity Set, profiling panel (AID 1172); details: HepG2 viability, higher = more signal
[11] = budding yeast growth changes without added modifier – OD600, strain BY4716, 24 h, basal condition, primary screen (AID 1173); details: S. cerevisiae BY4716 growth, OD600, 24 h; higher = more signal, called active from +8 up or from −8 down
[12] = viability profiling in MM1S myeloma cells – cell-based, resazurin fluorescence, basal, 24 h, PK04 Diversity Set, profiling panel (AID 1174); details: higher = more signal, called active from +8 up or from −8 down
[13] = target: Dihydroorotate dehydrogenase (quinone), mitochondrial (Plasmodium falciparum (isolate 3D7)) (UniProt Q08210); experiment: inhibition of P. falciparum DHODH – biochemical, C-terminal His tag, absorbance 600 nm, primary screen (AID 1175); details: PfDHODH enzyme, DCIP absorbance 600 nm; higher = more signal, called active from +8 up or from −8 down;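 also: recombinant parasite enzyme with a five histidine tag at its C terminus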
Sequence of Dihydroorotate dehydrogenase (quinone), mitochondrial (Plasmodium falciparum (isolate 3D7)) (Q08210 whole entry, looked up): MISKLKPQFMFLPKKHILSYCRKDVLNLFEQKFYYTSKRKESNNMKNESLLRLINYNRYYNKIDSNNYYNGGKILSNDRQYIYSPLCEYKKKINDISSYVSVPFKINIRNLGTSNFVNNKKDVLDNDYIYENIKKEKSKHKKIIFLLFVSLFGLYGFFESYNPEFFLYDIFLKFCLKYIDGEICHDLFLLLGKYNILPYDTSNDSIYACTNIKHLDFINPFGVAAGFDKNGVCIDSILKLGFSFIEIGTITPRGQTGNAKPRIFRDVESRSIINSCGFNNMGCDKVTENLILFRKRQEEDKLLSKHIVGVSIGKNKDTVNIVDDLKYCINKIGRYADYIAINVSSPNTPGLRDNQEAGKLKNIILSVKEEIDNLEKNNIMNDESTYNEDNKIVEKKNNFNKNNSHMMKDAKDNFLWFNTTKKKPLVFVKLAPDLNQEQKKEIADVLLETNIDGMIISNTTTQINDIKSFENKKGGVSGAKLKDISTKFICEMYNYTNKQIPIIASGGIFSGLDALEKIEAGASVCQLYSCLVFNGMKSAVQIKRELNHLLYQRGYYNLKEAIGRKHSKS

[14] = growth modulation of vineyard yeast isolate – strain RM11-1a, OD600, basal, 24 h, primary screen (AID 1177);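 also: cultures grown under basal conditions with no added stressor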; details: S. cerevisiae RM11-1a growth, OD600, 24 h; higher = more signal, called active from +8 up or from −8 down
[15] = growth of efflux-deficient E. coli DRC39 – strain DRC39, OD650, 24 h, E. coli filamentation inducers, primary screen (AID 1178);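 also: growth measured as culture turbidity by optical density at 650 nm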; details: E. coli DRC39 acrAB, higher = more signal, called active from +8 up or from −8 down
[16] = growth of efflux-deficient E. coli DRC39 – strain DRC39, OD650, 48 h, E. coli filamentation inducers, primary screen (AID 1179);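 also: screen aims at cell division blockers that make cells filament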; details: E. coli DRC39 delta-acrAB growth, higher = more signal, called active from +8 up or from −8 down
[17] = viability profiling in RPMI8226 myeloma cells – cell-based, resazurin fluorescence, basal, 24 h, PK04 Diversity Set, profiling panel (AID 1180); details: higher = more signal;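 also: RPMI8826 multiple myeloma cell line at 5000 cells per well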
[18] = target: E3 ubiquitin-protein ligase XIAP (Homo sapiens) (UniProt P98170); experiment: small molecules binding XIAP protein – biophysical, small-molecule microarray, fluorescence 635 nm, primary screen (AID 1181); details: higher = more signal;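 also: score merges 667 nm emission and signal to noise over triplicate slides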
Sequence of E3 ubiquitin-protein ligase XIAP (Homo sapiens) (P98170 whole entry, looked up, the tested form may be a part): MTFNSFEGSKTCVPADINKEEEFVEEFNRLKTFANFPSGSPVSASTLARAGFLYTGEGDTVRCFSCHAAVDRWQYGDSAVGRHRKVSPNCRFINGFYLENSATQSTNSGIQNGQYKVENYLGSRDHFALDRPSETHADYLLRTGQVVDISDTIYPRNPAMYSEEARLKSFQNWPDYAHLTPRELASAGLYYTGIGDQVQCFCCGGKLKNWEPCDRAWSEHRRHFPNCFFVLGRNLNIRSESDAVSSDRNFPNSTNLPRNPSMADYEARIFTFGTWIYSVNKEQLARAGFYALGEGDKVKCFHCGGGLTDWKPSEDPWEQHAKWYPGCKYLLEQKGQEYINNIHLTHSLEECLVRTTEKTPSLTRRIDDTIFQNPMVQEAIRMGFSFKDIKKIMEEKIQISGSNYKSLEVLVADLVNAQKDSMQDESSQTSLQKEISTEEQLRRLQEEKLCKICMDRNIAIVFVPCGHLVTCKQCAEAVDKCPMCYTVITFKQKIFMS

[19] = test system: XIP peptide (Xip251-270) binding; experiment: XIP fragment 251-270 binding compounds – biochemical, small-molecule microarray, fluorescence 635/667 nm, 0.1 µg/mL protein, primary screen (AID 1182); details: fluorescent protein binding, 635 nm, higher = more signal, called active from +8 up or from −8 down
XIP peptide (Xip251-270) = experiment: compounds binding XIP fragment 251-270 – biochemical, small-molecule microarray, fluorescence 635/667 nm, 0.5 µg/mL protein, primary screen (AID 1183); details: fluorescence 635 nm, higher = more signal

SMILES	z-score [1]	z-score [2]	z-score [3]	z-score [4]	z-score [5]	z-score [6]	z-score [7]	z-score [8]	z-score [9]	z-score [10]	z-score [11]	z-score [12]	composite z-score [13]	z-score [14]	z-score [15]	z-score [16]	z-score [17]	composite z-score [18]	composite z-score [19]	composite z-score (XIP peptide (Xip251-270))
C=CC[C@@H](OC(=O)Nc1ccc(SC)cc1)c1ccc(OCCO)cc1	0.344	-0.0505	-0.2	0.0111	-2.22	0.812 (inactive)	0.561	-0.774	0.364 (inactive)	0.537	-5.16 (inactive)	0.822 (inactive)	-1.13 (inactive)	-0.0086 (inactive)	1.28 (inactive)	0.899 (inactive)	0.301	-0.0773	1.08 (inactive)	-0.689
COc1ccc([Si](C)(C)[C@H]2[C@H](CC(=O)N(CCO)Cc3ccccc3)O[C@@]3(C(=O)N(Cc4ccc(N5CCOC5=O)cc4)c4ccccc43)[C@@H]2C)cc1	1.17	-0.721	-0.931	0.17	1.51	0.647 (inactive)	-1.19	0.188	-1.36 (inactive)	-0.292	-0.693 (inactive)	-1.98 (inactive)	0.374 (inactive)	2.73 (inactive)	1.42 (inactive)	1.29 (inactive)	-2.8	0.144	1.01 (inactive)	0.631
CC(CO)N1C(=O)[C@@H]2C3C(=O)OCCC/C=C\[C@H]3OC23C=CCN(Cc2ccccc2)C(=O)[C@@H]13 (stereo not given in full)	-0.154	0.547	2.05	-0.172	0.797	1.86 (inactive)	-0.0742	0.322	0.754 (inactive)	0.918	-0.703 (inactive)	0.462 (inactive)	-0.761 (inactive)	-0.985 (inactive)	1.6 (inactive)	1.97 (inactive)	0.526	-0.0333	-0.554 (inactive)	-0.736
[N-]=[N+]=NCc1ccccc1C[C@@]1(C(=O)O)N=C(c2ccc(OCCCO)cc2)O[C@@H]1c1ccccc1	0.298	-0.187	-0.139	0.0527	-0.586	0.493 (inactive)	-0.497	0.394	0.946 (inactive)	0.458	-3.34 (inactive)	0.954 (inactive)	0.0567 (inactive)	-1.01 (inactive)	2.63 (inactive)	1.26 (inactive)	0.903	0.188	1.35 (inactive)	0.687
NCCCCCCNC(=O)[C@@H]1C[C@@H]2C(=O)N[C@@H](Cc3ccccc3)C(=O)N2[C@@H]1c1ccc(O)cc1	1.09	-0.46	0.0892	-0.141	0.666	-0.386 (inactive)	0.0478	0.188	1.19 (inactive)	0.368	-1.77 (inactive)	1.38 (inactive)	0.687 (inactive)	-0.509 (inactive)	0.236 (inactive)	0.476 (inactive)	1.53	-0.305	0.208 (inactive)	0.225
COCCCN1C(=O)[C@@]2(Cc3ccccc31)c1ccccc1C(=O)N(Cc1ccccc1Cl)[C@H]2c1ccc(CO)cc1	-0.414	0.0836	0.712	0.485	1.58	1.33 (inactive)	0.15	0.828	-0.306 (inactive)	-0.384	-0.846 (inactive)	0.686 (inactive)	-12.4 (active)	-0.921 (inactive)	0.56 (inactive)	0.891 (inactive)	0.902	-0.0699	-0.31 (inactive)	0.107
CCOC(=O)C[C@H]1[C@H](OC(=O)c2cc3ccccc3oc2=O)[C@@H](NC(=O)c2ccccc2)c2cc(OCCCO)ccc2N1C(=O)Cc1ccc(OC)cc1	2.5	-0.382	0.497	-1.86	1.66	0.965 (inactive)	-0.295	1.13	-0.53 (inactive)	-0.259	-1.99 (inactive)	0.757 (inactive)	-2.68 (inactive)	-0.859 (inactive)	3.23 (inactive)	1.78 (inactive)	0.625	-0.139	0.282 (inactive)	0.273
C=C(COC)/C(=C/C[C@H](OC(C)=O)c1ccc(CO)o1)c1cnc2ccccc2c1	0.788	-0.957	-1.42	-0.182	0.117	0.411 (inactive)	0.624	-0.271	0.445 (inactive)	0.441	-1.24 (inactive)	1.04 (inactive)	-7.31 (inactive)	-0.819 (inactive)	1.48 (inactive)	0.383 (inactive)	0.981	0.292	1.5 (inactive)	0.807
